These results are taken from PubChem BioAssay (NCI).

This is part of a sample that, as a whole, favours compounds with a hit. Of some 79,000 tested, about 15% had one in any assay. The source made the active and inactive calls. No stated cut-off is given here; in the data, active means growth inhibition above about 70%; inactive means the rest.

A short description of the assay: NCI Yeast Anticancer Drug Screen. Data for the rad50EPP+ strain (AID 151).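 Further: 0% = growth of vehicle-treated control cultures.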 The following applies: S. cerevisiae rad50 mutant strain, at 100.0 µM, stronger effect = higher value. The gist of the method:
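Genetically defined yeast (rad50EPP+, DNA damage repair alteration) is grown with compound, and inhibition of growth is expressed relative to vehicle-treated controls.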
`C/C(=N\NC(=S)SCc1ccccc1)c1ccccn1`: the growth inhibition was 92% (active).

As to `CC[C@@]1(O)C(=O)OCc2c1cc1n(c2=O)Cc2cc3c(N)cccc3nc2-1`, the growth inhibition is 52% (inactive).

For the compound `CN(C)c1ccc(Sc2ccc3nc(N)nc(N)c3c2)cc1`, the growth inhibition is 28% (inactive).

Turning to `CC(=O)OCCOCNC(=S)N/N=C(\C)c1cnccn1`, the growth inhibition is -4% (inactive).

Regarding `COc1ccc(C2c3cc4c(cc3OC(C)(O)C2C)OCO4)c(OC)c1` (centres undefined), the growth inhibition was 4% (inactive).

As to `COc1cc(C2SCC(=O)N2c2ccc(-c3ccc(-n4c(-c5ccccc5)nc5ccccc5c4=O)cc3)cc2)cc(OC)c1OC` (centres undefined), the growth inhibition is -1% (inactive).

As for `COc1ccc(Br)c(C(=O)Sc2nnnn2-c2cccc(Cl)c2)c1`, the growth inhibition was 92% (active).

In the case of `O=C(NNc1ccnc2cc(Cl)ccc12)/C(=C\c1ccccc1Cl)NC(=O)c1ccccc1`, the growth inhibition was 89% (active).

In the case of `CSC(=S)Nc1cccc(C)n1`, the growth inhibition is 68% (inactive).

Turning to `O=C(/C=C\c1ccc(Cl)cc1Cl)c1cccs1`, the growth inhibition was 58% (inactive).

For the compound `COc1ccc(-c2cn(-c3ccc(I)cc3)c3ncnc(N)c23)cc1`, the growth inhibition was 6% (inactive).

For the compound `CN(C)c1ccc(C(C#N)=C(C#N)C#N)cc1`, the growth inhibition is 50% (inactive).

With `COc1cc(/C=C2\CCc3ccccc3C2=O)cc(OC)c1OC`, the growth inhibition is 40% (inactive).

As for `CC(C)/C(Cl)=N\OC(=O)Nc1cccc(Cl)c1`, the growth inhibition was 0% (inactive).

For `CC1(C)[C@@H]2CC[C@]1(C)[C@H](OC(=O)CSC#N)C2`, the growth inhibition was 50% (inactive).

For the compound `NNC(=O)CCc1ccc2ccc3ccccc3c2c1`, the growth inhibition is 58% (inactive).

For the compound `COc1ccc(/C(C)=N/OC(=O)c2c(-c3ccccc3Cl)noc2C)cc1CN1CCOCC1`, the growth inhibition was -27% (inactive).

Consider `C=CC(C)(O)CCC1C(=C)C(O)CC2C(C)(C)CCCC12C` (centres undefined), for which the growth inhibition was -40% (inactive).

On to `S=C(Nc1ccc(Cl)c(Cl)c1)SCc1ccc2c(c1)OCO2`, for which the growth inhibition was 97% (active).

Consider `COc1cc(C2C3=C(COC3=O)Oc3cc4c(cc32)OCO4)ccc1O` (centres undefined), for which the growth inhibition was 15% (inactive).

With `S=C(Nc1ccc(Cl)cc1)SC1CCCCC1`, the growth inhibition was 98% (active).

Regarding `Nc1nc(-c2cccnc2)cc(-c2cc(-c3cccnc3)nc(N)n2)n1`, the growth inhibition was -2% (inactive).

On to `COC1=CC(=O)C2C(C1=O)C(c1ccc(Cl)cc1)[C@@H]2C` (some centres undefined), for which the growth inhibition is 98% (active).

In the case of `c1ccc(-c2nc3cccnc3s2)cc1`, the growth inhibition was 24% (inactive).

On to `O=[N+]([O-])c1cc(CCl)ccc1CCl`, for which the growth inhibition is 98% (active).

For the compound `COc1ccc(/C=C2\SC(=S)N(/C=C/c3nc4ccccc4[nH]c3=O)C2=O)cc1OC`, the growth inhibition is 63% (inactive).

Turning to `CCCN(CCC)CC(O)c1cc(-c2ccc(Cl)cc2)nc2c(C)c(Cl)ccc12` (centres undefined), the growth inhibition is 96% (active).

`O=C(Nc1ccccc1)OCCc1ccc(Cl)c(Cl)c1`: the growth inhibition was 30% (inactive).

`CC(O)C(O)C(O)C(/C=N\Nc1ccccc1)=N/Nc1ccccc1` (centres undefined): the growth inhibition was 50% (inactive).

In the case of `C#CCCCc1ccccc1`, the growth inhibition was 67% (inactive).

For the compound `CC(=O)Cc1ccc[cH-]1.[Fe+2].c1cc[cH-]c1`, the growth inhibition is 13% (inactive).

With `Cc1cc(I)ccc1N`, the growth inhibition is 74% (active).

Consider `FC(F)(F)c1cc(NC(=S)N2c3ccccc3-n3cccc3C2c2cccnc2)cc(C(F)(F)F)c1` (centres undefined), for which the growth inhibition is 57% (inactive).

Turning to `CC(C)(CN1CCCCC1)C(=O)CC(SCCS(=O)(=O)O)c1ccc(Br)cc1` (centres undefined), the growth inhibition is 14% (inactive).

On to `C[Si](C)(C)CNC(=O)OCc1ccccc1`, for which the growth inhibition was 41% (inactive).

For the compound `CC(C(=O)N1C(=O)N(C(=O)[C@H](C)C(O)c2ccccc2)[C@H](c2ccccc2)[C@H]1c1ccccc1)[C@@H](O)c1ccccc1` (some centres undefined), the growth inhibition is -11% (inactive).

On to `Oc1cccc2c(Cl)ccnc12`, for which the growth inhibition is 97% (active).

For `O=C1C=CC(=C(c2ccccc2)c2ccccc2)c2ccccc21`, the growth inhibition was 8% (inactive).

As to `S=C(S)NN1CCOCC1`, the growth inhibition is 89% (active).
